This is an account of results in ChEMBL document CHEMBL3433997, “St. Jude Leishmania screening dataset” (2016).

Format in all cases: functional
Experiment [1] has as its target Solute carrier family 2, facilitated glucose transporter member 1 (Homo sapiens) (UniProt P11166). Put plainly: ST_JUDE_LEISH: Cytotoxicity at 2uM final concentration against transgenic Leishmania Mexicana promastigotes LmGLUT1 that are glucose transport deficient and complemented with the human glucose transporter GLUT1. Activity is measured by DNA content using SYBR green in vitro.

Experiment [2] deals with Hexose transporter 1 (Plasmodium falciparum) (UniProt O97467). Put plainly: ST_JUDE_LEISH: Cytotoxicity at 2uM final concentration against transgenic Leishmania Mexicana promastigotes LmPfHT that are glucose transport deficient and complemented with the Plasmodium falciparum hexose transporter. Activity is measured by DNA content using SYBR green in vitro.
Experiment [3] deals with Glucose transporter (Leishmania mexicana) (UniProt O61059). As to the kind of experiment: ST_JUDE_LEISH: Cytotoxicity at 2uM final concentration against transgenic Leishmania Mexicana promastigotes LmGT2 that are glucose transport deficient and complemented with the L. Mexicana glucose transporter 2. Activity is measured by DNA content using SYBR green in vitro.

Structures are written as SMILES.

Solute carrier family 2, facilitated glucose transporter member 1 (Homo sapiens), sequence (P11166 whole entry): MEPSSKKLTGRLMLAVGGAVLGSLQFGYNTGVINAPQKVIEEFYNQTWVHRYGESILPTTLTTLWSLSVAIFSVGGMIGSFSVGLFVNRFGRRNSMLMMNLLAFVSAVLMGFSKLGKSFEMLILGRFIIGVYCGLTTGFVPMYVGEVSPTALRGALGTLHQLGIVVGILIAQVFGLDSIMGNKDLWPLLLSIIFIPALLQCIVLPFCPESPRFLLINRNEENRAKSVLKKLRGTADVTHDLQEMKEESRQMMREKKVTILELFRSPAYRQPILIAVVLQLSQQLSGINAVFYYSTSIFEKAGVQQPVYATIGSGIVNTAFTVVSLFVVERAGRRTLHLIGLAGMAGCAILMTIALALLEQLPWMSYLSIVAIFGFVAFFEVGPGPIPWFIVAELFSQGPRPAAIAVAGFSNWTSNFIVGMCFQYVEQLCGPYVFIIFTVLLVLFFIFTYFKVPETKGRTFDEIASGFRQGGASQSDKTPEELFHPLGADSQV

Turning to `CC(C)CN1CCN(CCNc2c3ccccc3nc3ccccc23)CC1`, the inhibition worked out at 83% in experiment [1], 83.1% in experiment [2] and 81.3% in experiment [3].
In the same order, the values of `Cc1cc2nc(-c3ccc(C(=O)NCc4ccc(C(C)(C)C)cc4)cc3)[nH]c2cc1C` are 3.51%, 2.34% and -0.6%.
Consider `CC(C)Cc1c(O)nc(SCCN2CCOCC2)[nH]c1=O`, for which the values for the inhibition in experiment [1], in experiment [2] and in experiment [3] were -0.96%, 1.54% and -0.43%, respectively.
As for `Cc1ccc(Cn2cnc(N3CC(C)NC(C)C3)cc2=O)cc1NC(=O)Nc1ccc(-c2ccccc2)cc1` (stereo not drawn), the results for the inhibition in experiment [1], in experiment [2] and in experiment [3] were -0.2%, -0.46% and -0.19%, respectively.
In the same order, the values of `COc1ccc(Cn2c(Nc3cccc(C(F)(F)F)c3)nc3cc(C(=O)NCCN4CCCC4)ccc32)cc1Cl` are 0.36%, -0.47% and 0.72%.
In the same order, the values of `O=C(/C=C/c1ccc(Cl)c(Cl)c1)NCCCCCN1CCCN(C(=O)Nc2ccc(Cl)cc2)CC1` are 0.39%, -0.48% and 0.01%.
In the same order, the values of `O=C(N[C@@H](CC1CCCCC1)C(=O)NCCN1CCCC1)c1ccc(O)c(-c2cccc(C(F)(F)F)c2)c1` are -0.44%, -0.43% and 0.16%.
Consider `CCC(C)NS(=O)(=O)c1ccc2nc(Nc3ccc(C)c(Cl)c3)n([C@H](C)C(C)(C)C)c2c1` (stereo partly drawn), for which the results for the inhibition in experiment [1], in experiment [2] and in experiment [3] were 2.63%, 2.57% and 0.57%, respectively.
The matching figures for `COc1cc(CCN(C)Cc2ccc(OC)c(OC)c2)ccc1NC(=O)c1cccc2c(O)c3cccc(F)c3nc12`: 3.49%, 1.84% and 3.27%.
In the same order, the values of `Cc1cc(N[C@@H](Cc2ccccc2)C(=O)NC2CCCC2)nc(NCc2ccccc2C)n1` are 6.22%, 6.32% and 4.04%.
For the compound `COc1ccc(CCN(C)CCOc2ccc(NC(=O)COc3ccc4sc5ccccc5c(=O)c4c3)cc2)cc1OC`, the inhibition in experiment [1] was 3.46%; in experiment [2], 4.33%; in experiment [3], 1.11%.
In the same order, the values of `CO/N=C(\C)c1ccc2c(c1)CCN(CCC1CCC(NC(=O)c3cccc(-c4noc(C)n4)c3)CC1)CC2` (stereo not drawn) are 3.41%, -1.53% and 0.75%.
The matching figures for `CS(=O)(=O)CCNCc1cccc(-c2cc3c(Nc4ccc5c(cnn5Cc5ccccc5)c4)ncnc3s2)c1`: 2.62%, -0.73% and 0.63%.
In the same order, the values of `COc1ccccc1-c1[nH]c2ccccc2c1CN1CCC(c2c(C)cccc2C)CC1` are 16.3%, 16.1% and 11%.
For the compound `O=C(NC(NC(=S)Nc1ccc([N+](=O)[O-])cc1)C(Cl)(Cl)Cl)c1cccc(Cl)c1` (stereo not drawn), the inhibition was -0.29% in experiment [1], -1.54% in experiment [2] and -0.06% in experiment [3].
The matching figures for `CN1C(=O)C(=O)N(CCCCCONC(=N)N)C1=S`: 9.86%, 6.2% and 9.97%.
The matching figures for `COc1ccc(/C=C/C(=O)Nc2ccc(-c3ccncc3)cc2)cc1CCCN(C)C`: 6.87%, 5.55% and 6.94%.
Consider `CCOC(=O)N1NC(=O)N(c2ccccc2)C1(c1ccccc1)c1ccccc1`, for which the results for the inhibition in experiment [1], in experiment [2] and in experiment [3] were 2.45%, 1.19% and 2.17%, respectively.
On to `CC(C)NCc1ccc(-c2ccc(NC(=O)c3cccc(Cl)c3)cc2)cc1`, for which the values for the inhibition in experiment [1], in experiment [2] and in experiment [3] were -2.83%, -1.18% and -3.53%, respectively.
Regarding `Brc1cc(Br)c2c(c1)C(NCCCNC1CCNc3c(Br)cc(Br)cc31)CCN2` (stereo not drawn), the inhibition was determined as 1.08% in experiment [1], 0.89% in experiment [2] and 0.34% in experiment [3].
In the same order, the values of `Cc1cccc2nc(-c3ccc(-c4ccc(CN5CCN(C6CCN(C)CC6)CC5)cc4)cc3)[nH]c12` are 1.22%, 1.31% and -0.53%.
In the same order, the values of `O=C(Nc1ccc(C(=O)Nc2cccc(C3=NCCN3)c2)cc1)Nc1ccc(C2=NCCN2)cc1` are -1.17%, 0.34% and -0.6%.
The matching figures for `Cn1nc2ccc3ccccc3c2nc1=N`: 59.2%, 44.1% and 18.6%.
Regarding `CN1CCCC(CN2CCN(Cc3ccc(-c4ccc(-c5nc6cc(F)ccc6[nH]5)s4)cc3)CC2)C1` (stereo not drawn), the inhibition in experiment [1] turned out to be 5.94%; in experiment [2], 5.97%; in experiment [3], 4.47%.
In the same order, the values of `O=C(Nc1ccc(C(=O)Oc2cccc3ccccc23)cc1)N[C@@H](Cc1ccc(O)cc1)C(=O)NC1CCN(Cc2ccc(O)cc2)C1` (stereo partly drawn) are 20.6%, 17.7% and 17.4%.
In the same order, the values of `CCCCCCNCCOc1ccc(-c2nc(-c3ccccc3)c(-c3ccccc3)[nH]2)cc1` are 4.61%, 1.32% and 1.62%.
In the same order, the values of `O=C(CCc1c[nH]cn1)Nc1ccc(-c2cccc(-c3nc4ccccc4[nH]3)c2)cc1` are 0.28%, 0.66% and 0.03%.
With `CCNc1cc(C)nc(Nc2ccc(NS(=O)(=O)c3ccccc3)cc2)n1`, the inhibition in experiment [1] was found to be 17.8%; in experiment [2] it was 11%; in experiment [3] it was 5.64%.
The matching figures for `CN(C)Cc1cccc(-c2ccc(NC(=O)c3ccc4c(=O)n(CC5CCCO5)cnc4c3)cc2)c1` (stereo not drawn): 38.5%, 22.4% and 14.5%.
In the same order, the values of `Cc1c(-c2cccc(C(C)(C)NC3CCN(Cc4ccccc4)CC3)c2)cnc(N)c1C` are 2.58%, 0.02% and 2.38%.
On to `CCCCCCCCCc1c(C)[nH]c2ccccc2c1=O`, for which the inhibition in experiment [1] was -1.28%; in experiment [2] it was 2.65%; in experiment [3] it was 2.28%.
For `CCNc1cc(CC)nc(Nc2ccc(C)cc2)n1`, the inhibition in experiment [1] was found to be 33.4%; in experiment [2], 28.9%; in experiment [3], 17.9%.
In the same order, the values of `CN(C)CCc1coc2ccc(C(=O)Nc3ccc(-c4ccc(O)cc4)cc3)cc12` are 4.69%, 4.41% and 2.77%.
On to `O=C(NCCN1CCCC1)c1ccc(-c2ccc(-c3nc4cc(C(F)(F)F)ccc4[nH]3)s2)cc1`, for which the inhibition in experiment [1] amounted to 3.7%; in experiment [2], 2.28%; in experiment [3], 3.38%.
The matching figures for `CC1(C)NC(N)=NC(=N)N1OCc1cccs1`: 10.6%, 7.52% and 7.36%.
The matching figures for `CN(C)CCN(C)Cc1ccc(-c2ccc(NC(=O)c3cccc(Cl)c3)cc2)cc1`: 7.23%, 6.44% and 6.55%.
